Like-named read-outs stand apart in the source and are kept apart here. Among all 13,000 compounds or so, about 3,200 (25%) showed an effect of 50% or more. The list shows a part of the results.
Test system: P. falciparum stage V gametocytes
Design: BacTiter-Glo ATP luminescence viability of purified stage V gametocytes in 384-well plates, per cent inhibition versus DMSO
Settings: 48 h, 5 µM, inhibitor

Compound	% Inhibition [%]	% Inhibition (% Inhibition) [%]
Cc1cc(NC(=O)c2cccs2)ccc1OC1CCN(Cc2ccc(C#N)cc2)CC1 [TCMDC-133954]	61.72	–
c1ccc(COc2ccc(C3CCCCC3)cc2)nc1 [TCMDC-131330]	8.048	–
CN1CCC(N2CCN(Cc3cccc(-c4cccc(-c5nc6ccccc6[nH]5)c4)c3)CC2)CC1 [TCMDC-133878]	70.79	–
c1ccc(CN2CCC(NCc3ccccc3-c3cccc(CNC4CCCC4)c3)CC2)cc1 [TCMDC-140472]	106.9	–
CS(=O)(=O)Nc1ccc2[nH]cc(C3CCN(CC4CCC(NC(=O)/C=C/c5ccc(Cl)c(Cl)c5)CC4)CC3)c2n1 (stereo not drawn) [TCMDC-140088]	4.239	–
CCCc1cc(OC)c(CC2c3cc(O)c(Cl)cc3CCN2C)cc1OC (stereo not drawn) [TCMDC-137166]	27.65	–
O=C(Nc1ccc(N2CCN(Cc3ccccc3)CC2)cc1)c1cccs1 [TCMDC-124320]	-18.09	–
Cc1ccc(-c2cc(C(=O)Nc3ccc(S(=O)(=O)N4CCOCC4)cc3)[nH]n2)c(O)c1C [TCMDC-124306]	74.46	–
O=C(Nc1ccc([N+](=O)[O-])cc1)Nc1cc(C(F)(F)F)ccc1F [TCMDC-124367]	-37.77	–
Cc1cc2ncn(-c3nccc(NCc4ccc(F)c(C)c4)n3)c2cc1C [TCMDC-135880]	65.21	–
COc1ccc(N2CCN(CCCCNC(=O)c3ccc(NC(=O)c4ccc(OC(F)(F)F)cc4)cc3)CC2)c(OC)c1 [TCMDC-138149]	-10.77	–
CS(=O)(=O)c1ccc(CNCc2cccc(-c3ccc(-c4nc5ccc(C(F)(F)F)cc5[nH]4)cc3)c2)cc1 [TCMDC-132902]	-71.66	–
COc1cccc2[nH]c(NCCCNCc3cc(Br)cc(Br)c3)nc12 [TCMDC-139984]	1.75	–
COc1cccc(C(=O)C2CC2CN2CC=C(c3c[nH]c4ccc(OC)nc34)CC2)c1 (stereo not drawn) [TCMDC-136875]	11.19	–
COc1cc(C(=O)N2CCN(C(C)C)CC2)ccc1CN(C)CCCN1CCN(c2cccc(Cl)c2Cl)CC1 [TCMDC-136519]	106.1	–
CCC(C)NS(=O)(=O)c1ccc2nc(Nc3ccc(C)c(Cl)c3)n(C3CCCCC3)c2c1 (stereo not drawn) [TCMDC-136233]	-49.77	–
Cc1cc(OCCCN2CCC(NS(=O)(=O)c3ccc(Cl)c(Cl)c3)CC2)c2ccccc2n1 [TCMDC-136278]	-51.1	–
COc1ccc(C(=O)CC(=O)c2ccc(OC)cc2OC)c(OC)c1 [TCMDC-123465]	12.1	–
COc1cc(Cc2cnc(N)nc2N)c2c(c1OC)OC(C)C=C2 (stereo not drawn) [TCMDC-137896]	4.903	–
COc1cc(NCC(CN)Cc2ccc3c(c2)OCO3)nc2ccccc12.Cl (stereo not drawn) [TCMDC-140387]	69.08	–
O=C(Nc1ccc(C(F)(F)F)cc1)c1cccc(S(=O)(=O)NC2CCN(Cc3ccccc3)C2)c1 (stereo not drawn) [TCMDC-132484]	-13.38	–
CCCNCc1c(O)ccc2c(CNCCC)c(O)ccc12 [TCMDC-137593]	-47.95	–

Compound	% Inhibition [%]	% Inhibition (% Inhibition) [%]
CCCC(CNCc1cccc(OC(F)(F)C(F)F)c1)CNc1cc(=O)c2ccccc2[nH]1 (stereo not drawn) [TCMDC-139430]	-8.212	–
CC(Cl)=CCc1c(C)[nH]c2c(ccc3ccccc32)c1=O [TCMDC-124085]	30.93	–
Cc1c(C)c2c(c(C)c1O)CC[C@@](C)(C(=O)N1CCC(CN3CCC(c4c[nH]c5ccccc45)CC3)CC1)O2 [TCMDC-139899]	79.54	–
O=S(=O)(c1cccc(F)c1)c1ccc(Nc2ncnc3cc(Br)sc23)cc1Cl [TCMDC-135626]	18.51	–
Cc1cc(NCCc2ccccc2)nc(/N=C(\N)Nc2cccc([N+](=O)[O-])c2)n1 [TCMDC-138371]	3.581	–
CC1CCN(C(=O)C(Cc2c[nH]c3ccccc23)NS(=O)(=O)c2ccc(Cl)cc2)CC1 (stereo not drawn) [TCMDC-124494]	54	–
COc1ccc(NC(=O)[C@H](Cc2ccccc2)Nc2cc(C)nc(NCCc3cccnc3)n2)cc1 [TCMDC-134818]	72.32	–
COc1cccc(Nc2nc(NCCO)c3ccccc3n2)c1.Cl [TCMDC-124573]	23.38	–
O=C(/C=C/c1cccc(F)c1)NC1CCC(CN2CCC(c3c[nH]c4ccccc34)CC2)CC1 (stereo not drawn) [TCMDC-139713]	–	90.71
O=C(/C=C/c1ccc(Cl)c(Cl)c1)NCCCCCCN1CCCN(C(=O)Nc2cc(Cl)cc(Cl)c2)CC1 [TCMDC-135936]	-15.47	–
CC(C)C[C@H](NC(=O)[C@H](Cc1ccccc1)NC(=O)CCN1C(=O)COc2ccc(C(=O)O)cc21)C(=O)NC(CC1CCCCC1)C(O)CC(=O)NCCCn1ccnc1 (stereo partly drawn) [TCMDC-131640]	6.577	–
Cc1ccc2nc(-c3ccc(C=CC(=O)NCc4ccc(Cl)c(Cl)c4)cc3)[nH]c2c1 [TCMDC-140402]	-29.51	–
C=C[C@H]1CN2CC[C@H]1C[C@H]2[C@H](O)c1ccnc2ccc(OC)cc12 [TCMDC-123484]	–	-1.615
CNCCNCc1cccc(-c2cccc(-c3nc4ccc(F)cc4[nH]3)c2)c1 [TCMDC-132840]	70.05	–
Cc1ccccc1C1CCN(C2CCC(NC(=O)C3=Cc4ccccc4OC3)CC2)CC1 (stereo not drawn) [TCMDC-133553]	-49.51	–
COc1ccc(N2CCN(CCCCNC(=O)c3ccc(NC(=O)c4ccc(Cl)cc4)cc3)CC2)c(C)c1 [TCMDC-138431]	-16.53	–
Fc1ccc2ncc(Cl)c(CCN3CCC(NCc4cc5c(cn4)OCCO5)CC3)c2c1 [TCMDC-133446]	74.26	–
CCOc1ccc2nccc([C@@H](O)[C@@H]3C[C@@H]4CCN3C[C@@H]4CC)c2c1 [TCMDC-123483]	–	-64.91
O=C(Nc1ccc(N2CCCN(Cc3cccc(F)c3)CC2)cc1)c1ccccc1 [TCMDC-135014]	-40.3	–
CCCCCC(C)C(C)c1cc(O)c2c(c1)OC(C)(C)CC2(O)c1ccccn1 (stereo not drawn) [TCMDC-131713]	-6.865	–
N#Cc1ccccc1S(=O)(=O)N1CCCC(CNC(=O)[C@H](CC2CCCCC2)NC(=O)c2cc3ccccc3s2)C1 (stereo partly drawn) [TCMDC-136558]	-3.694	–
Cc1cc(N(C)CCN(C)C)nc(Nc2ccc(Br)cc2)n1 [TCMDC-137013]	18.91	–

Compound	% Inhibition [%]	% Inhibition (% Inhibition) [%]
O=C(/C=C/c1cccc(F)c1)NC1CCC(CN2CCC(c3c[nH]c4ccccc34)CC2)CC1 (stereo not drawn) [TCMDC-139698]	–	74.99
COc1ccc2c(NN=Cc3ccccn3)ccnc2c1 [TCMDC-142028]	-6.659	–
CN1CCCC1CCCOC(=O)c1ccc(N)cc1 (stereo not drawn) [TCMDC-131643]	-5.047	–
Cc1cc(NC(=O)c2cc(S(=O)(=O)N3CCCCC3)ccc2C)no1 [TCMDC-124530]	23.56	–
Cc1cc(NC(=O)c2cccs2)ccc1OC1CCN(Cc2ccc(F)cc2)C1 (stereo not drawn) [TCMDC-133754]	20.26	–
O=c1[nH]c(NCCCCCN2CCC(c3c[nH]c4ccccc34)CC2)ncc1Cc1ccc(Cl)c(Cl)c1 [TCMDC-139189]	16.9	–
Cc1ccc(CN2CCCN(Cc3ccc(C(=O)Nc4ccc(Cl)cc4)cc3)CC2)s1 [TCMDC-136414]	86.68	–
CCOC(=O)c1cn(CC)c2cc(N(C)CCc3ccc(OC)c(OC)c3)c(F)cc2c1=O [TCMDC-124159]	16.46	–
CSc1nccc(-c2ccc(S(=O)(=O)NC3CCC(CN4CCC(c5c[nH]c6ccccc56)CC4)CC3)s2)n1 (stereo not drawn) [TCMDC-131237]	–	110.6
O=C(Nc1ccc(Cl)cc1)c1cccc2[nH]c(C(F)(F)F)nc12 [TCMDC-141578]	11.96	–
CCOC(=O)c1ccc2nc(-c3ccc(C(=O)NC4CCN(Cc5ccccc5)CC4)s3)[nH]c2c1 [TCMDC-140575]	-23.22	–
N#Cc1cccc(NC(=O)NC2CCN(CCCCCNC(=O)C3CC3c3ccc(Cl)c(Cl)c3)CC2)c1 (stereo not drawn) [TCMDC-136250]	5.084	–
CSc1nccc(-c2ccc(S(=O)(=O)NC3CCC(CN4CCC(c5c[nH]c6ccccc56)CC4)CC3)s2)n1 (stereo not drawn) [TCMDC-131236]	–	106.4
Cc1ccc(/C=C/C(=O)NC2CCC(CN3CCC(c4c[nH]c5ccccc45)CC3)CC2)cc1C (stereo not drawn) [TCMDC-139769]	–	39.49
CCc1ccc(CN2CCC(NC(=O)c3ccc(-c4ccc(N(C)C)cc4)s3)CC2)cc1 [TCMDC-134344]	-78.7	–
COc1cccc(CN2CCC(N3CCc4cc(NC(=O)c5cc(C)on5)ccc43)C2)c1OC (stereo not drawn) [TCMDC-135077]	7.17	–
Cc1nc(N)nc(N)c1OCc1cccc2c1ccc1ccccc12 [TCMDC-131344]	22.54	–
O=C(c1ccco1)N1CCN(c2ccc([N+](=O)[O-])c(NC3CC3)c2)CC1 [TCMDC-125397]	97.95	–
NC(=O)COc1cccc2c1CCN(CCN1CCC(NC(=O)c3ccc(-c4ccc(Cl)cc4)cc3)CC1)C2 [TCMDC-135479]	-28.95	–
Cc1cc(C2CCN(CCCCNC(=O)c3ccc(-c4ccc(C#N)cc4)cc3)CC2)c(C)cc1OCCO [TCMDC-138827]	-59.1	–
N#Cc1c(Cl)cccc1Oc1ccc(S(=O)(=O)NC2CCC(CN3CCC(c4c[nH]c5ccccc45)CC3)CC2)cc1 (stereo not drawn) [TCMDC-140175]	–	1.176
O=C(Nc1cccc(N2CCC(NCCCc3ccncc3)CC2)c1)c1cccc(C(F)(F)F)c1 [TCMDC-124659]	7.336	–
